Source: PubChem (National Center for Advancing Translational Sciences (NCATS))
NPC1 prom act – NPC1 promoter activation. Huh7 NPC1 promoter luciferase reporter, 24 h. Potency, µM (doses to about 9.22 µM), most hits filed as activators. 2.4% of 320,000 active; further: nearly all actives have a fitted effect of over 60% in size
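Stably transfected Huh7 (NPC1 promoter→luciferase), 1500 cells/well in Opti-MEM + 10% FBS, 2 h settle, then compound 24 h at 37 °C. Luminescence after 10 min with Amplite reagent.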
FLuc modulator – firefly luciferase modulation, counter-screen for miR-21 project; P08659; purified FLuc, Km substrates, luminescence inhibition; Potency, µM (doses to about 57.5 µM), usual class: inhibitors; 6.9% of 360,000 active; AID 588342; further: nearly all actives have a fitted effect of over 55% in size
Target sequence (P08659 whole entry, looked up): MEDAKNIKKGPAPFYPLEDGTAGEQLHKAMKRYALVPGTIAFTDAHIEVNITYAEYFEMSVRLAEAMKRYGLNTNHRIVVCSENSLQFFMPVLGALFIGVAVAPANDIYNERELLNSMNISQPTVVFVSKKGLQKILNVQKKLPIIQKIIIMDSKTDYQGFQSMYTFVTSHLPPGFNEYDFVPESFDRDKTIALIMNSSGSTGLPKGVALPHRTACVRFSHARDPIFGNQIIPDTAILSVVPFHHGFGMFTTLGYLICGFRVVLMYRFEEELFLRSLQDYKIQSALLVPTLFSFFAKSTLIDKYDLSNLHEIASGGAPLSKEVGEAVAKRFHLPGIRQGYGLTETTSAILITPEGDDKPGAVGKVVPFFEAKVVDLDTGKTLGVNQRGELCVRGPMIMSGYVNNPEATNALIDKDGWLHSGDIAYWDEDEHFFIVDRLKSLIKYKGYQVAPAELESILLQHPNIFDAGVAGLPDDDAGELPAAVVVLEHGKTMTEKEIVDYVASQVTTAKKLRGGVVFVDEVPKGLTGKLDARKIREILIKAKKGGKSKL
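Purified P. pyralis luciferase (10nM final) with 10uM D-luciferin and 10uM ATP (Km levels) in 50mM Tris acetate pH 7.5, 10mM Mg acetate, 0.01% Tween-20, 0.05% BSA; qHTS 6-point titration, ~60 µM downward; luminescence read.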
SMN2 splice enh – enhancers of SMN2 splice variant expression; HEK293 SMN2-luciferase splicing reporter, luminescence, 30-36 h; Potency, µM (titrated, usually from 46.1 µM), usual class: activators; 2.8% of 210,000 active; further: nearly all actives have a fitted effect of over 55% in size
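qHTS luciferase splicing reporter: luminescence rises when SMN2 exon 7 is included in transfected HEK293 cells. Compound exposure lasted 30-36 h at 37C, with 4.5 mM final sodium butyrate as control, followed by a ONE-Glo read.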
ELG1 genotox – inducers of genotoxicity in HEK293T ELG1-luciferase cells; Potency, µM (top dose mostly 46 µM), hits mostly activators; 1.3% of 330,000 active; HEK293T ELG1-luciferase reporter, luminescence, 16 h; AID 504466; further: nearly all actives have a fitted effect of over 60% in size
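HEK293T cells expressing luciferase-tagged ELG1 were treated with compound or DMSO for 16 hr at 37°C. Luciferase activity was then read after 30 min with ONE-Glo at room temperature; rising signal flags genetic stress.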
Rab9 promoter act – Rab9 promoter activation. Huh7 Rab9 promoter-luciferase reporter, luminescence, 24 h. Potency, µM (highest dose often 9.22 µM), hits mostly activators. 2.8% of 320,000 active; further: nearly all actives have a fitted effect of over 60% in size
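Using Huh7 cells stably transfected with Rab9 promoter–luciferase, compounds were incubated 24 h at 37 °C, 5% CO2; luciferase luminescence was read 10 min after reagent addition.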
Hits are given with their value; – = inactive; ? = inconclusive; · = not tested or not shown; [ ] = dose if it differs, or a comment. This is a sample that favours compounds with a hit; in the whole collection about 7.5% have one here. The call rests on the fitted dose curve; in most records, active means well fitted curve in the direction sought with a large enough effect; inconclusive means small, poorly fitted or top-dose-only effect, or another doubt; inactive means no such curve, though single readings can be large; an effect the other way counts as inactive or inconclusive.

SMILES	NPC1 prom act	FLuc modulator	SMN2 splice enh	ELG1 genotox	Rab9 promoter act
CCOc1cc(/C=C2/COc3ccccc3C2=O)ccc1OCC(=O)N(C)C	–	–	–	–	–
COc1ccc(C(=O)/C=C/c2ccccc2F)c(OC(=O)c2ccc([N+](=O)[O-])cc2)c1	?	?	–	?	?
CCOc1ncccc1C(=O)OCC(=O)c1cc(C)n(Cc2ccco2)c1C	0.35µM	0.85µM	–	6.5µM	0.5µM
Cc1ccc(C)c(OC(=O)c2cccc(S(=O)(=O)N3CCN(C)CC3)c2)c1	–	–	·	–	–
COC(=O)c1ccccc1NC(=O)COC(=O)c1ccco1	–	–	–	–	–
CCOC(=O)c1ccc(NC(=O)N2CCc3ccccc3C2)cc1	–	?	·	–	–
Cc1ccccc1OCC(=O)O/N=C(\N)Cc1cccs1	–	12µM	–	–	–
COc1ccc([N+](=O)[O-])cc1NCC(=O)Nc1cccc(S(=O)(=O)N2CCCC2)c1	–	–	·	–	–
C=CCSc1nc(C)cc(/C=C\c2ccccc2)c1C#N	–	–	–	–	–
O=C(Nc1ccc(F)cc1)N1CCc2ccccc2C1	4µM	24µM	·	?	?
Brc1ccc2c(c1)C(c1ccc(N3CCOCC3)cc1)=NNC(c1cccs1)=N2	–	?	–	–	–
O=C(NCCSc1ccccc1)c1ccccc1	2.51µM	?	11.2µM	?	2.51µM
CS(=O)(=O)N(CC(=O)N/N=C/c1cccc2c1OCCO2)c1ccccc1Br	–	–	–	–	–
Cc1c(C(=O)NCc2ccccc2Cl)sc2nc3n(c(=O)c12)CCCCC3	·	–	·	·	·
O=C(CSc1nnc2ccccn12)Nc1nsc(-c2ccccc2)n1	–	15µM	–	–	–
Cc1ccc(C)c(OCc2cc(C(=O)N3CCN(C(=O)c4ccco4)CC3)no2)c1	3.2µM	19µM	·	?	4.5µM
CC(C)Oc1ncnc2c1[nH]c1ccccc12	–	15µM	·	–	–
COc1ccc(CNC(=O)c2cc3ccccc3oc2=O)cc1	–	?	·	–	–
CCc1c(C)sc(NC(=O)c2cc(C(C)C)on2)c1C#N	–	?	–	–	–
C=CCn1cnc2c(nnn2Cc2ccc(F)cc2)c1=O	–	–	·	–	–
O=C(Cc1c[nH]c2ccccc12)NCc1ccc(Cl)cc1Cl	–	21µM	–	–	–
COc1ccc(C)cc1NS(=O)(=O)c1cnc(N)nc1	·	–	·	·	·
CSc1ccc(/C=C/C(=O)Nc2ccccc2)cc1	0.316µM	0.239µM	3.16µM	–	0.316µM
CCC(C)(C)c1ccc2c(c1)C(=O)c1ccccc1C2=O	1.6µM	1.7µM	?	?	2.8µM
CSc1cccc(NC(=O)/C=C/c2ccc(Cl)cc2)c1	?	3.38µM	–	–	–
SMILES	NPC1 prom act	FLuc modulator	SMN2 splice enh	ELG1 genotox	Rab9 promoter act
Cc1ccc(C(=O)OCc2nc3ccccc3s2)o1	–	15.1µM	·	?	?
COC(=O)CCNC(=O)c1ccc2nc(Cc3ccc(OC)c(OC)c3)oc2c1	?	16.9µM	·	–	?
Oc1ccc2ccccc2c1/C=N/Nc1nnc(-c2ncc[nH]2)c2ccccc12	–	3.38µM	–	–	–
CCOC(=O)c1cc(-c2ccc(C)cc2)nn1Cc1ccccc1	·	7.6µM	?	·	·
N#Cc1c(C(F)(F)F)cc(-c2ccccc2)nc1SCC(=O)Nc1sc2c(c1C#N)CCC2	–	–	·	–	–
COc1ccc(Nc2nc(-c3cc4cccc(OC)c4oc3=O)cs2)cc1	–	–	–	–	–
Cc1ccc(/C(O)=C/C(=O)C(=O)NC23CC4CC(CC(C4)C2)C3)cc1	?	17µM	·	–	3.2µM
COc1ccc(N2CCN(c3cnc4ccccc4n3)CC2)cc1	?	13µM	?	?	?
CCOC(=O)CN1C(=O)S/C(=C/C=C/c2ccc(N(C)C)cc2)C1=O	?	4.8µM	?	?	3.5µM
Cc1ccc2c(c1)cc1c(=O)n(Cc3ccccc3Cl)nc(C)n12	·	–	–	·	·
CCOC(=O)CN1C(=O)S/C(=C/c2cc(C)n(-c3ccccn3)c2C)C1=O	?	6µM	–	–	4µM
Oc1ccccc1-c1cc(-c2cccc(F)c2)n[nH]1	–	5.4µM	?	?	–
Cc1cccc2sc(NS(C)(=O)=O)nc12	–	?	–	–	–
Cc1cc(Cl)c2oc(C(=O)N(C)Cc3ccon3)c(C)c2c1	3.98µM	13.5µM	·	18.3µM	2.82µM
COc1cc(NC(=S)NCCC(c2ccccc2)c2ccccc2)c(OC)cc1Cl	–	–	·	–	–
COc1cc(OC)cc(C(=O)NCCOc2ccccc2)c1	1.6µM	?	–	12µM	1µM
Cc1ccc2nc(-c3c[nH]c4ccccc34)c(Nc3ccccc3C)n2c1	·	–	?	·	·
CSCCCc1cn([C@@H](CO)C(=O)NCCCCCCCCCCC(=O)N2CCNCC2)nn1	–	–	·	–	–
O=C(O)CSCC(=O)Nc1ccc(-c2nc3ccccc3s2)cc1	–	3µM	·	?	?
Cc1nc2c3cc(F)ccc3n(Cc3ccc(F)cc3)c2s1	–	–	–	–	–
CC(C)N1CN(c2ccccc2)C(=S)N(c2ccccc2)C1	–	–	·	–	–
CC(=O)NC1=C(Nc2ccc(N(C)C)cc2)C(=O)c2ccccc2C1=O	–	12µM	·	–	?
O=C(/C=C/c1cccs1)N1CCCCC1	–	?	17.8µM	?	–
CCn1cc(C(=O)OCC(=O)Nc2cccc(C(C)=O)c2)c(=O)c2ccc(C)nc21	·	–	–	·	·
S=c1[nH]nc(CSCCOc2ccccc2)o1	–	–	·	–	–
SMILES	NPC1 prom act	FLuc modulator	SMN2 splice enh	ELG1 genotox	Rab9 promoter act
COc1ccc(S(=O)(=O)c2c(C(=O)c3ccc(C)c(C)c3)cnc3ccc(C)cc23)cc1	·	–	–	·	·
CN1C(=O)/C(=C/c2ccc(C(F)(F)F)cc2)Sc2ccc(C(=O)N3CCN(c4ccccn4)CC3)cc21	–	8.5µM	·	–	–
O=C(c1ccco1)N1CCN(S(=O)(=O)c2cc(Cl)ccc2Cl)CC1	–	–	·	?	–
Cc1nc(-c2ccc(NC(=O)c3ccccc3C)cc2)cs1	1.4µM	3.4µM	·	–	1.6µM
CC1CCc2c(sc(NC(=O)Cc3ccccc3)c2C(=O)Nc2ccc(Cl)cc2)C1 (configuration not stated)	·	–	–	·	·
O=C(Nc1nc2ccsc2c(=O)s1)c1ccc(F)cc1	0.398µM	0.536µM	·	?	0.282µM
COc1ccc(-n2nc(C(=O)NCC(=O)N3CCN(c4ccccn4)CC3)c3ccccc3c2=O)cc1OC	–	4.78µM	–	–	–
CCOC(=O)c1c(C)[nH]c(C(=O)CSc2nccc(C)n2)c1C	2.8µM	?	8.9µM	?	2.8µM
COc1cc(OC)c(NS(=O)(=O)c2ccc3c(c2)NC(=O)CO3)cc1Cl	–	–	·	–	–
